Compounds with a hit are over-represented: about 19% of the library has one in this group of screens.
RORgamma inh: inhibitors of mouse ROR gamma transcriptional activity; Drosophila S2 Gal4-RORgamma UAS-luciferase reporter, 20 h; Potency, µM (titrated, usually from 53.6 µM), most hits filed as inhibitors; hit rate 5.4% among 310,000; AID 2551; P51450; also: nearly all actives have a fitted effect of over 60% in size
Target sequence (P51450 whole entry, looked up, the tested form may be a part): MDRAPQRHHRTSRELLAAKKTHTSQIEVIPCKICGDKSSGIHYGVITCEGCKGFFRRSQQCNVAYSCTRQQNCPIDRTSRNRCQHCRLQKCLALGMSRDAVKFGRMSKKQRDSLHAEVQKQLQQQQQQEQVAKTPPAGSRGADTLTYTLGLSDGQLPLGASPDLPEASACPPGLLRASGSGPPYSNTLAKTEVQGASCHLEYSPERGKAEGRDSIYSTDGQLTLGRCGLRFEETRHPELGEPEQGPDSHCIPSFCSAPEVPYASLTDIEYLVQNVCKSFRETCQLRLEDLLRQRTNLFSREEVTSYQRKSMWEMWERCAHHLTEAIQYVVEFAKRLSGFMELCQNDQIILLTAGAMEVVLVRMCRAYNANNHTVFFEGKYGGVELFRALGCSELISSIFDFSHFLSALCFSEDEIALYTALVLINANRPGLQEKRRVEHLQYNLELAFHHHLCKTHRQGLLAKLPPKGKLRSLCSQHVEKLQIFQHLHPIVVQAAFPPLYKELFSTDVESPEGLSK
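Drosophila S2 cells stably expressing Gal4-DBD/mouse RORγ fusion under metallothionein promoter plus UAS-luciferase; compound 1 h, then 700 uM CuSO4 induction for 20 h at ambient temperature; inhibition read as reduced luminescence.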
DT40 TDP1 no CPT: qHTS for Inhibitors of human tyrosyl-DNA phosphodiesterase 1 (TDP1): qHTS in cells in absence of CPT | DT40 Tdp1-/- hTDP1 cells, no CPT, ATP luminescence, 48 h | Potency, µM (highest dose often 46.2 µM), actives largely listed as inhibitors | hit rate 15% among 420,000 | AID 686978, 2013; also: nearly all actives have a fitted effect of over 55% in size
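Readout: luminescence from CellTiter-Glo after 30 min in the dark at RT. Cells: DT40 Tdp1-/- with stable hTDP1, 400/well. Exposure: compounds alone, ≥48 hr, 37 °C.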
TDP1 block: blocks human tyrosyl-DNA phosphodiesterase 1. recombinant TDP1, AlphaScreen DNA substrate cleavage. AID 485290. Q9NUW8. Potency, µM (doses to about 130 µM), actives largely listed as inhibitors. hit rate 0.28% among 350,000; also: nearly all actives have a fitted effect of over 40% in size
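Recombinant E. coli-expressed Tdp1 (1 nM) preincubated with compound 15 min at RT, then 5'-biotin/3'-phosphotyrosine-FITC DNA substrate (15 nM) added for 5 min. AlphaScreen beads (10 ug/ml) added, 10 min RT; tyrosine-FITC cleavage read as signal loss.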
TDP1 cell CPT: growth inhibition of DT40 Tdp1-/-;hTDP1 cells with camptothecin (screen for TDP1 inhibitors); hit rate 12% among 420,000; chicken DT40 Tdp1-/-;hTDP1 cells + 20 nM CPT, ATP luminescence, 48 h; Potency, µM (series often up to 46.2 µM), usual class: inhibitors; also: nearly all actives have a fitted effect of over 55% in size
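Cell growth measured by CellTiter-Glo luminescence after a minimum 48 h, 37 C compound exposure with 20 nM CPT in Tdp1-knockout DT40 cells stably expressing hTDP1, seeded 400/well; qHTS titration format.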
VP16 counter: counter-screen for ROR gamma inhibitors: Gal4-VP16 reporter. Potency, µM (series often up to 53.6 µM), usual class: inhibitors. hit rate 3.5% among 310,000. Drosophila S2 Gal4-VP16 UAS-luciferase, luminescence, 20 h. AID 2546;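 also: Gal4-VP16 expression switched on by copper sulfate through the metallothionein promoter; nearly all actives have a fitted effect of over 50% in size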
Numbers stand for hits; n = inactive; u = inconclusive; x = no result given; [ ] = dose if it differs, or a comment. Calls follow the shape of the dose curve; as a rule, active = well fitted curve in the direction sought with a large enough effect; inconclusive = small, poorly fitted or top-dose-only effect, or another doubt; inactive = no such curve, though single readings can be large; an effect the other way counts as inactive or inconclusive.

SMILES	RORgamma inh	DT40 TDP1 no CPT	TDP1 block	TDP1 cell CPT	VP16 counter
CCOc1cc(/C=C2\CN(C)C/C(=C\c3ccc(O)c(OCC)c3)C2=O)ccc1O	u	2.3µM	x	5.2µM	u
CCc1ccc(NC(=O)CSc2ccc(-c3sc(-c4ccccc4)nc3C)nn2)cc1	x	11.6µM	n	u	x
CN(C)c1ccc(C=Nc2cncc3ccccc23)cc1	x	n	x	n	x
COc1ccc(CC(=O)NCc2n[nH]c(=S)n2-c2cccc(C)c2)cc1	n	n	n	n	n
COc1ccc(/C=C2/Sc3ccc(C(=O)NCCCN4CCOCC4)cc3NC2=O)cc1OC	u	2.6µM	n	4.6µM	u
CC(Oc1ccc2c3c(c(=O)oc2c1)CCC3)C(=O)NCC1CCC(C(=O)O)CC1 (centres undefined)	n	n	x	n	n
Fc1cccc2sc(Nc3nnc(-c4ccco4)o3)nc12	0.13µM	23µM	n	u	n[0.365 µM]
Cc1ccc(NC(=O)CN(C)C2CCCCC2)cc1Br	n	18µM	n	u	n
COC(=O)C1=C(C)N(Cc2ccccc2)C(=NCC(C)C)N[C@H]1c1ccc(Br)cc1	1.78µM	x	x	x	7.08µM
COc1ccc(C(=O)COC(=O)c2ccc(N(C)C)cc2)cc1	n	n	n	n	n
CC(C)(C)NC(=O)C[C@H]1C[C@H](C(=O)N2CCCCC2)[C@@]2(CCc3ccccc3)c3[nH]c4cc(-c5ccco5)ccc4c3CCN2C1=O	x	23.1µM	n	18.4µM	x
O=[N+]([O-])c1ccc(N/N=C/c2ccc[nH]2)cc1	n	23.1µM	n	u	n
Cc1ccc(NC(=S)N(Cc2cccs2)Cc2cc3cccc(C)c3[nH]c2=O)cc1	n	12µM	n	21µM	n
CC1CCCC(C)N1C(=O)CSc1nc2ncnc(N)c2[nH]1 (centres undefined)	n	n	n	n	n
COc1cc(OC)cc(C(=O)N[C@H](C(=O)N2CCc3ccccc32)C(C)C)c1	u	u	n	u	n
S=C(Nc1ccccc1)Nc1nc2ccccc2n1CCOc1ccccc1	1.1µM	16µM	n	18µM	7.1µM
O=C(c1ccc(Cl)cc1)C1CCN(Cc2ccccc2)CC1	n[1.91 µM]	u	x	u	n
COc1ccccc1N(CC(=O)NC1CCCC1)C(=O)c1oc(C(C)(C)C)cc1C	12.6µM	14.6µM	n	23.1µM	n
CCNC(=S)/N=C(\N)Nc1nc(C)c2cc(C)ccc2n1	n	u	x	u	n
COc1ccc(C(=O)Nc2cc([N+](=O)[O-])ccc2N2CCN(C)CC2)cc1	n	u	n	11µM	n
COc1ccc(C(=O)OCc2c(-c3cccc(OC)c3)ncc3ccccc23)cc1	x	n	n	u	x
CCc1ccc(NC2CC(=O)N(CCc3ccc(OC)c(OC)c3)C2=O)cc1 (centres undefined)	u	23µM	n	u	n
NC(=O)CN1CCN(S(=O)(=O)c2ccc(Cl)cc2)CC1	n	n	n	n	n[10 µM]
CCOC(=O)c1ccc(NC(=S)Nc2cccc(C)n2)cc1	0.89µM	u	n	u	u
CO/N=C/NC(=O)c1c(OC)ccnc1Oc1ccc(F)cc1	n	n	n	n	n
SMILES	RORgamma inh	DT40 TDP1 no CPT	TDP1 block	TDP1 cell CPT	VP16 counter
O=C(Nc1ccn(Cc2c(F)c(F)c(F)c(F)c2F)n1)c1ccc(COc2ccccc2Cl)cc1	u	u	n	n	n
Cn1c(CSCc2ccc(Cl)c(Cl)c2)nnc1SCC(=O)Nc1nccs1	n	18µM	n	26µM	n
CCCC1=NN(C(=O)C(=O)Nc2ccc(Br)cc2)C(O)(C(F)(F)F)C1 (centres undefined)	0.794µM	4.61µM	n	4.11µM	5.01µM
O=c1cc(CN2CCN(c3ccc(Cl)c(Cl)c3)CC2)c2ccccc2o1	x	14.6µM	x	n	x
CCOC(=O)c1cc(-c2ccccc2)n(CC(=O)Nc2ccc(CC)cc2)c1C	x	16µM	n	8.2µM	x
Nc1cccc2c1C(=O)N(C(=O)/C=C/c1cccc(Br)c1)C2=O	u	23µM	n	10µM	u
CCN(CC)CCN(CC(=O)Nc1c(C)cc(C)cc1C)C(=O)c1ccccc1	n	n	x	n	n
Cc1ccc(COc2ccccc2C(=S)N2CCCC2)cc1	15.8µM	20.6µM	n	u	u
NC(=O)c1c(NC(=O)CN2CCN(S(=O)(=O)c3ccccc3)CC2)sc2c1CCC2	x	18µM	x	13µM	x
CCCS(=O)(=O)NC(=O)C1(C)CCCN(C(=O)c2ccc(SC(F)(F)F)cc2)C1 (centres undefined)	x	n	x	n	x
O=C1CC/C=C\C[C@@H](CC(=O)N(CCO)Cc2ccccc2)C(=O)NCCO1	x	n	n	n	x
Cc1sc(NC(=O)CN2CCCC2)nc1-c1ccc2c(c1)CCN2C(=O)c1cccc(F)c1	11.2µM	16.4µM	n	u	u
O=C1CN(C(=S)Nc2ccccc2Cl)CCN1	n	n	n	n	n
CCCCC(=O)N(C)c1c(CC)nc2c(OCCOc3ccccc3)cccn12	x	26µM	x	18µM	x
COC(CN(C(=O)CCl)C(C(=O)NC1CCCC(C)C1C)c1ccc(C)cc1)OC (centres undefined)	n	21µM	n	5.2µM	n
COc1ccc(CCNC(=O)Nc2ccc3c(c2)c(=O)n(C)n3Cc2ccc(Cl)cc2)cc1OC	x	u	x	8.2µM	x
CCN(CC)S(=O)(=O)c1ccc(N/N=C/c2cc(OC)ccc2O)nc1	4.5µM	6.5µM	n	5.8µM	11µM
Cc1nc(-c2ccc(S(=O)(=O)N3CCN(c4cccc(C(F)(F)F)c4)CC3)cc2)co1	x	18µM	n	u	x
c1ccc(CN2CCC3(CCCc4ccccc43)CC2)cc1	x	16µM	u	u	x
COc1ccccc1-n1c(SCC(=O)Nc2ccccc2C)nc(O)cc1=O	n	n	n	n	n
CCCCn1nc(C(=O)Nc2cc(C(F)(F)F)ccc2N2CCOCC2)ccc1=O	x	3.66µM	n	23.1µM	x
CCC1=C(OC(=O)N(CC)CC)N2C(=O)OC(=NCc3ccccc3)[C@]2(C)[C@H]2C1=CC[C@H]1C(=O)N(c3ccccc3)C(=O)[C@H]12	n	u	n	n	n
O=C1Nc2ccccc2/C1=N\N=C\C1=C(N2CCOCC2)C(=C\c2ccccc2)/CC1	n	x	n	x	n
CC1CCN(CC(=O)Nc2ccc(Cl)cc2[N+](=O)[O-])CC1	n	u	n	u	n[10 µM]
CC[C@@]1(O)C[C@H](O[C@H]2C[C@@H](N(C)C)[C@@H](O[C@H]3C[C@@H](O)[C@@H](O[C@H]4CCC(=O)[C@@H](C)O4)[C@@H](C)O3)[C@@H](C)O2)c2c(cc3c(c2O)C(=O)c2c(O)cccc2C3=O)[C@H]1C(=O)OC	0.316µM	x	x	x	0.562µM
SMILES	RORgamma inh	DT40 TDP1 no CPT	TDP1 block	TDP1 cell CPT	VP16 counter
COc1ccccc1NC(=S)NNC(=O)c1c(Cl)c(C)nn1C	1.58µM	u	n	u	u
Cc1cc(=O)oc2cc(NC(=O)CC(N)C(=O)O)ccc12 (centres undefined)	n	x	n	x	n
CCOC(=O)C[C@H]1c2cc(F)ccc2S(=O)(=O)N1Cc1cc(OC)c(OC)c(OC)c1	x	11µM	x	10µM	x
COc1cccc2sc(Nc3nnc(-c4ccc(F)cc4)o3)nc12	2.2µM	5.8µM	n	5.8µM	5µM
O=C(NCc1cccs1)c1ccc(CSc2nc3ccncc3n2Cc2ccccc2)cc1	x	18µM	n	u	x
CN(C)CCCN(C(=O)c1ccco1)c1nc2c(F)cc(F)cc2s1	n	20.6µM	n	u	n
Cc1ccc(-c2nnc(Nc3ccc4c(c3)OCO4)c3ccccc23)cc1S(=O)(=O)NCCO	u	16µM	n	u	n

Screens deposited in PubChem BioAssay by National Center for Advancing Translational Sciences (NCATS).
